# Where “and” joins values, the source holds several entries; their conditions need not be identical. Equal entries are not always repeated. Screen size: about 5,500 compounds; about 2,000 (36%) were called active. About 18% were inconclusive and are not listed. Some of the results follow. Unmarked numbers belong to inactive results. Cut-off read from the data, not from the text of the source: active = normalized growth mostly below about 0.91 (no sharp cut-off); inconclusive = no clear call, values can overlap the other calls; inactive = mostly above about 0.92.
# Test: chemical genetic growth profiling, strain panel (AID 1159580);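 note: tested at 20 µM; growth read once vehicle control cultures reached saturation at 30 °C; 1 = growth at the plate median or of vehicle wells; lower values mean less growth of the strain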
# Settings: S. cerevisiae deletion strains, growth OD
compound,measurement,setting,value
CN(C)CCc1c[nH]c2ccc(CS(=O)(=O)N3CCCC3)cc12,normalized growth,"locus YAL013W, strain DEP1, stronger effect = lower value",0.991
same,normalized growth,"locus YAL021C, strain ccr4, stronger effect = lower value",0.991
same,normalized growth,"locus YAL026C, strain drs2, stronger effect = lower value",0.976
same,normalized growth,"locus YAL030W, strain snc1, stronger effect = lower value",1.01
same,normalized growth,"locus YBL061C, strain skt5, stronger effect = lower value",1.01
same,normalized growth,"locus YBR009C, strain hhf1, stronger effect = lower value",0.925
same,normalized growth,"locus YBR021W, strain FUR4, stronger effect = lower value",1
same,normalized growth,"locus YBR023C, strain chs3, stronger effect = lower value",0.997
same,normalized growth,"locus YBR171W, strain sec66, stronger effect = lower value",1
same,normalized growth,"locus YBR229C, strain ROT2, stronger effect = lower value",0.995
same,normalized growth,"locus YBR231C, strain swc5, stronger effect = lower value",0.993
same,normalized growth,"locus YBR279W, strain paf1, stronger effect = lower value",0.986
same,normalized growth,"locus YCL011C, strain gbp2, stronger effect = lower value",0.982
same,normalized growth,"locus YCL016C, strain dcc1, stronger effect = lower value",1.02
same,normalized growth,"locus YCL029C, strain bik1, stronger effect = lower value",0.981
same,normalized growth,"locus YCL069W, strain vba3, stronger effect = lower value",0.977
same,normalized growth,"locus YCR088W, strain abp1, stronger effect = lower value",0.986
same,normalized growth,"locus YDL005C, strain med2, stronger effect = lower value",1.01
same,normalized growth,"locus YDL035C, strain GPR1, stronger effect = lower value",1.01
same,normalized growth,"locus YDL040C, strain nat1, stronger effect = lower value",0.99
same,normalized growth,"locus YDL074C, strain BRE1, stronger effect = lower value",1.05
same,normalized growth,"locus YDL101C, strain DUN1, stronger effect = lower value",0.987
same,normalized growth,"locus YDL134C, strain PPH21, stronger effect = lower value",0.99
same,normalized growth,"locus YDL185W, strain tfp1, stronger effect = lower value",0.979
same,normalized growth,"locus YDL192W, strain arf1, stronger effect = lower value",0.991
same,normalized growth,"locus YDR001C, strain nth1, stronger effect = lower value",0.98
same,normalized growth,"locus YDR069C, strain doa4, stronger effect = lower value",0.992
same,normalized growth,"locus YDR101C, strain arx1, stronger effect = lower value",0.986
same,normalized growth,"locus YDR137W, strain rgp1, stronger effect = lower value",0.986
same,normalized growth,"locus YDR150W, strain NUM1, stronger effect = lower value",0.999
same,normalized growth,"locus YDR159W, strain sac3, stronger effect = lower value",0.831 (active)
same,normalized growth,"locus YDR162C, strain NBP2, stronger effect = lower value",1.01
same,normalized growth,"locus YDR195W, strain ref2",0.937
same,normalized growth,"locus YDR297W, strain sur2, stronger effect = lower value",0.996
same,normalized growth,"locus YDR318W, strain mcm21, stronger effect = lower value",0.996
same,normalized growth,"locus YDR334W, strain swr1, stronger effect = lower value",0.949
same,normalized growth,"locus YDR335W, strain msn5, stronger effect = lower value",0.982
same,normalized growth,"locus YDR388W, stronger effect = lower value",0.988
same,normalized growth,"locus YDR392W, strain spt3, stronger effect = lower value",0.972
same,normalized growth,"locus YDR502C, strain sam2, stronger effect = lower value",0.989
same,normalized growth,"locus YEL003W, strain gim4, stronger effect = lower value",0.977
same,normalized growth,"locus YEL037C, strain rad23, stronger effect = lower value",0.976
same,normalized growth,"locus YEL061C, strain CIN8 (second series), stronger effect = lower value",0.958
same,normalized growth,"locus YEL061C, strain CIN8, stronger effect = lower value",1
same,normalized growth,"locus YER015W, strain faa2, stronger effect = lower value",0.993
same,normalized growth,"locus YER016W, strain bim1, stronger effect = lower value",1.05
same,normalized growth,"locus YER110C, stronger effect = lower value",0.99
same,normalized growth,"locus YER111C, strain swi4, stronger effect = lower value",0.998
same,normalized growth,"locus YER155C, strain BEM2 (second series), stronger effect = lower value",1.02
same,normalized growth,"locus YER155C, strain BEM2, stronger effect = lower value",1.02
same,normalized growth,"locus YER167W, strain BCK2, stronger effect = lower value",0.992
same,normalized growth,"locus YFR010W, strain ubp6, stronger effect = lower value",0.947
same,normalized growth,"locus YGL078C, strain dbp3, stronger effect = lower value",0.985
same,normalized growth,"locus YGL086W, strain mad1, stronger effect = lower value",0.988
same,normalized growth,"locus YGL167C, strain pmr1, stronger effect = lower value",0.983
same,normalized growth,"locus YGL173C, strain kem1, stronger effect = lower value",0.958
same,normalized growth,"locus YGL227W, strain vid30, stronger effect = lower value",0.966
same,normalized growth,"locus YGL240W, strain doc1, stronger effect = lower value",0.926
same,normalized growth,"locus YGL248W, strain PDE1, stronger effect = lower value",0.993
same,normalized growth,"locus YGL253W, strain hxk2, stronger effect = lower value",1
same,normalized growth,"locus YGR078C, strain PAC10, stronger effect = lower value",1.01
same,normalized growth,"locus YGR135W, strain pre9, stronger effect = lower value",0.999
same,normalized growth,"locus YGR229C, strain SMI1, stronger effect = lower value",1.01
same,normalized growth,"locus YGR252W, strain gcn5, stronger effect = lower value",1.03
same,normalized growth,"locus YHR013C, strain ard1, stronger effect = lower value",1.02
same,normalized growth,"locus YHR027C, strain rpn1, stronger effect = lower value",0.984
same,normalized growth,"locus YHR030C, strain SLT2, stronger effect = lower value",0.995 and 0.96
same,normalized growth,"locus YHR079C, strain IRE1 (second series), stronger effect = lower value",0.981
same,normalized growth,"locus YHR079C, strain IRE1, stronger effect = lower value",0.984
same,normalized growth,"locus YHR094C, strain hxt1, stronger effect = lower value",0.987
same,normalized growth,"locus YHR129C, strain ARP1, stronger effect = lower value",0.981
same,normalized growth,"locus YHR142W, strain chs7, stronger effect = lower value",0.976
same,normalized growth,"locus YHR200W, strain rpn10, stronger effect = lower value",0.991
same,normalized growth,"locus YIL066C, strain RNR3, stronger effect = lower value",0.998
same,normalized growth,"locus YIL073C, strain SPO22, stronger effect = lower value",0.999
same,normalized growth,"locus YIL125W, strain kgd1, stronger effect = lower value",0.994
same,normalized growth,"locus YIR030C, strain dcg1, stronger effect = lower value",0.983
same,normalized growth,"locus YJL092W, strain hpr5, stronger effect = lower value",0.99
same,normalized growth,"locus YJL095W, strain BCK1 (second series), stronger effect = lower value",0.991
same,normalized growth,"locus YJL095W, strain BCK1, stronger effect = lower value",0.984 and 0.977
same,normalized growth,"locus YJL115W, strain asf1, stronger effect = lower value",0.987
same,normalized growth,"locus YJL129C, strain trk1, stronger effect = lower value",0.994
same,normalized growth,"locus YJL134W, strain LCB3, stronger effect = lower value",0.991
same,normalized growth,"locus YJL154C, strain vps35, stronger effect = lower value",0.978
same,normalized growth,"locus YJL164C, strain tpk1, stronger effect = lower value",0.99
same,normalized growth,"locus YJL166W, strain qcr8, stronger effect = lower value",0.986
same,normalized growth,"locus YJL168C, strain set2, stronger effect = lower value",0.987
same,normalized growth,"locus YJL187C, strain SWE1 (second series), stronger effect = lower value",0.986
same,normalized growth,"locus YJL187C, strain SWE1, stronger effect = lower value",1.01
same,normalized growth,"locus YJR043C, strain POL32, stronger effect = lower value",0.994
same,normalized growth,"locus YJR066W, strain TOR1, stronger effect = lower value",0.925

# Reference: PubChem BioAssay AID1159580 (chemical genetic matrix, 2015)
